# Screens deposited in PubChem by Center for Chemical Genomics, University of Michigan.
# Dicer inh: blocks human Dicer maturation of pre-miR-21; Q9UPY3; cat-ELCCA pre-miR-21 Dicer processing, chemiluminescence; hits give high values; z-score at 25 µM; actives 6% (n = 47,000); in the data active = z-score above about 3, passing the limit was not always enough;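 note: plate controls were vehicle for no effect and no enzyme for full effect; higher signal means more uncleaved substrate so more Dicer inhibition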
# * marks the source's active call; other numbers are inactive results. Only a selection was taken, and hits are over-represented in it overall.
SMILES,Dicer inh
CCn1c2c(c(=O)[nH]c1=O)C(c1cccc(Cl)c1)C1=C(N2)c2ccccc2C1=O (stereo not given),-0.43
CCOCCOC(=O)C1=C(C)NC2=C(C(=O)CCC2)C1c1cccc(Cl)c1 (stereo not given),0.38
Cc1cc(C)cc(NC(=O)/C=C/C(=O)O)c1,7.1*
NS(=O)(=O)c1ccc(CNC2CC(=O)N(c3ccc(Br)cc3)C2=O)cc1 (stereo not given),22
COc1ccc(S(=O)(=O)NCc2ccc3c(c2)OCO3)cc1OC,3.6*
CCOC(=O)c1cc2cc(OCc3ccccc3)ccc2n1C(=O)c1ccccc1C(=O)O,3.1*
O=C(Nc1sc2c(c1C(=O)Nc1ccccc1)CCCCC2)c1ccco1,2.8
CCOC(=O)c1nn(-c2ccccc2)c2nc(Nc3ccc(C)cc3)cc(=O)n12,-2.7
CNC(=O)c1cccc2cccc(I)c12,-0.67
Cc1cc(=O)n2[nH]c(-c3cccs3)cc2n1,-0.3
N#Cc1c(NC(=O)CSc2ccc(Cl)cc2)sc2c1CCC2,0.24
CC(Sc1nc2ncnc(N)c2[nH]1)C(=O)O (stereo not given),-0.55
CCCCc1c(O)nc(SCCC(=O)O)[nH]c1=O,-0.2
Cc1cc(C)c2oc(-c3cccc(N)c3)nc2c1,1.9
Cc1nn(C)c(NCCCN(C)C)c1[N+](=O)[O-],-0.93
CCc1ccc(Cc2cn3cc(-c4ccccc4)nc3s2)cc1,-0.59
Nc1c(C(=O)Nc2ccc(Cl)cc2)sc2nc3c(cc12)CCCCC3,0.82
c1ccc(-c2ccc(-c3nc(-c4cccnc4)no3)cc2)cc1,3.2*
Cc1nn2c(C(F)(F)F)cc(-c3cccnc3)nc2c1-c1ccc(Cl)cc1,-0.72
Cn1c(=O)c2c3nc4cc([N+](=O)[O-])ccc4cc3c(=O)n(C)c2n(C)c1=O,-0.92
Cc1cccc(Oc2coc3cc(OC(=O)c4ccncc4)ccc3c2=O)c1,28*
Oc1ccccc1/C=N/NC(=S)NCCc1ccccc1,12
CC1=CC(C)(C)N(S(=O)(=O)c2ccc(Cl)cc2)c2ccccc21,-0.19
CCCC(C)(SCC(=O)O)SCC(=O)O,0.85
COc1cccc(OC)c1/C=N/Nc1ccc([N+](=O)[O-])cn1,-0.63
SMILES,Dicer inh
CCOc1ccc(Cl)cc1CNCCSc1nnnn1C,-0.26
CN(C(=O)Cn1c(-c2nonc2N)nc2ccccc21)c1ccccc1,4.1*
COc1cc2c(cc1OC)CN(C(=S)Nc1ccc([N+](=O)[O-])cc1)CC2,5
COC(=O)c1sc(N2C(=O)c3oc4ccccc4c(=O)c3C2c2cccc(O)c2)nc1C (stereo not given),3.8*
N#C/C(=N\OC(=O)c1ccc(Cl)cc1)S(=O)(=O)c1ccc(Cl)cc1,-3.8
C#CC1(NS(=O)(=O)c2ccc(Sc3ccc(Cl)cc3)c([N+](=O)[O-])c2)CCCCC1,0
COc1ccc(C2=NN(S(C)(=O)=O)C(c3cn(-c4ccccc4)nc3-c3ccccc3)C2)cc1 (stereo not given),-0.79
CCOc1ccc(/C(O)=C2/C(=O)C(=O)N(CC3CCCO3)C23C(=O)N(CC)c2ccccc23)cc1 (stereo not given),-1.2
CC(=O)N1C(=O)N(C(C)=O)C(O)C1O (stereo not given),0.14
COCCOc1nc2c(c(=O)n(C)c(=O)n2C)n1CCc1ccccc1,1.6
CN(CCc1ccccn1)Cc1cccc(F)c1,3.5*
Cc1cc(NNC(=O)c2ccccc2Cl)nc2c1c(C)nn2C,-0.63
COc1ccc(-c2ccc(C#N)c(=O)[nH]2)cc1,1.1
N#Cc1c(NC(=O)c2ccccc2C(=O)O)sc2c1CCCC2,1.3
Cc1cccc(NC(c2cccc(O)c2)c2ccc3ccc(C)nc3c2O)n1 (stereo not given),0.83
O=C(CSc1nnc(-c2ccccc2)c(-c2ccccc2)n1)N1CCc2ccccc21,-0.32
COc1ccc(CCN2C(=O)C(Oc3ccccc3)C2c2ccc3c(c2)OCO3)cc1 (stereo not given),3.4*
Cc1ccc(C)c(NC(=O)/C=C/C(=O)O)c1,2.8
CCc1sc(C2C(C(=O)OC)=C(C)NC3=C2C(=O)CC(C)(C)C3)cc1Br (stereo not given),-0.2
